In all, about 2,900 compounds were measured (“NF-kB SEAP reporter activity, fold change vs agonist alone”: median about 0.99, highest 2% from about 2.6 on). The full list was thinned out, with the highest values kept by preference.
Columns and labels:
RAW-Dual [1] = experiment: NF-kB SEAP reporter activity, fold change vs agonist alone; higher = enhanced NF-kB activity; settings: library stock concentration (final ~1000-fold dilution): 10 mM
Procedure, shortened: (§1)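 Library stock was pin-tooled at 50 nL into 384-well plates of RAW-Dual macrophages (50,000 cells/well, DMEM), followed 1 h later by a PRR agonist, and the cells were kept at 37 °C, 5% CO2. Supernatant collected after 20 hours was read for IRF by QuantiLuc luminescence and for NF-κB by QuantiBlue absorbance at 620 nm. Reporter activity is fold change over agonist-alone wells, and a well counted as cytotoxic when its IncuCyte confluency was below 70% of agonist controls in both mask sets.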

RAW-Dual [2] = experiment: NF-kB SEAP reporter activity, fold change vs agonist alone; cytotoxicity flag (confluency mask): not cytotoxic; higher = enhanced NF-kB activity
Procedure, shortened: as §1

RAW-Dual [3] = experiment: NF-kB SEAP reporter activity, fold change vs agonist alone; cytotoxicity flag (confluency mask): cytotoxic (confluency <70% of control); higher = enhanced NF-kB activity
Procedure, shortened: as §1

[4] = cytotoxicity flag (confluency mask): not cytotoxic, agonist: MPLA (TLR4) […]
[5] = agonist: ODN 1826 (TLR9) 0.5 ug/mL
[6] = agonist: Pam2CSK4 (TLR2/6) 0.1 ug/mL
[7] = agonist: Pam3CSK4 (TLR2/1) 0.1 ug/mL
[8] = cytotoxicity flag (confluency mask): not cytotoxic, agonist: Imiquimod (TLR7) […]
[9] = cytotoxicity flag (confluency mask): cytotoxic (confluency <70% of control), agonist: Imiquimod (TLR7) […]
[10] = cytotoxicity flag (confluency mask): cytotoxic (confluency <70% of control), agonist: MPLA (TLR4) […]

Compound: COc1ccc(CCNCC(O)COc2cccc(C)c2)cc1OC.Cl (configuration not stated)
- NF-kB SEAP reporter activity (RAW-Dual [1]; [4]): 1.06

Compound: CCCCN(Cc1ccc(C(=O)NO)cc1)C(=O)Nc1ccccc1
- NF-kB SEAP reporter activity (RAW-Dual [1]; [8]): 1.52
- NF-kB SEAP reporter activity (RAW-Dual [1]; [4]): 2.9

Compound: COc1ccccc1N1CCN(CC(O)COc2cccc3ccccc23)CC1.Cl.Cl (configuration not stated) (library stock concentration (final ~1000-fold dilution): 10 mM)
- NF-kB SEAP reporter activity (RAW-Dual [2]; agonist: LPS (TLR4) 0.1 ug/mL): 0.815
- NF-kB SEAP reporter activity (RAW-Dual [2]; [5]): 0.929
- NF-kB SEAP reporter activity (RAW-Dual [2]; [6]): 0.819
- NF-kB SEAP reporter activity (RAW-Dual [2]; [7]): 0.805

Compound: COc1ccccc1N1CCN(CC(O)COc2cccc3ccccc23)CC1.Cl.Cl (configuration not stated)
- NF-kB SEAP reporter activity (RAW-Dual [1]; [8]): 1.01
- NF-kB SEAP reporter activity (RAW-Dual [1]; [4]): 0.766

Compound: COc1cc(C(=O)N(CCCc2ccccc2)Cc2ccc(CC(=O)O)cc2)cc(OC)c1C
- NF-kB SEAP reporter activity (RAW-Dual [1]; [8]): 1.1
- NF-kB SEAP reporter activity (RAW-Dual [1]; [4]): 1.11

Compound: O=C(NO)c1ccc(CC(=O)N(CCO)c2ccccc2)cc1
- NF-kB SEAP reporter activity (RAW-Dual [1]; [8]): 1.15
- NF-kB SEAP reporter activity (RAW-Dual [1]; [4]): 1.79

Compound: O=C(NO)c1ccc(CC(=O)N(CCO)c2ccccc2)cc1 (library stock concentration (final ~1000-fold dilution): 10 mM)
- NF-kB SEAP reporter activity (RAW-Dual [2]; agonist: LPS (TLR4) 0.1 ug/mL): 1.94
- NF-kB SEAP reporter activity (RAW-Dual [2]; [5]): 1.74
- NF-kB SEAP reporter activity (RAW-Dual [2]; [6]): 0.801
- NF-kB SEAP reporter activity (RAW-Dual [2]; [7]): 1.21

Compound: COc1cc(C(=O)N(CCCc2ccccc2)Cc2ccc(CC(=O)O)cc2)cc(OC)c1C (library stock concentration (final ~1000-fold dilution): 10 mM)
- NF-kB SEAP reporter activity (RAW-Dual [2]; agonist: LPS (TLR4) 0.1 ug/mL): 1.19
- NF-kB SEAP reporter activity (RAW-Dual [2]; [5]): 0.976
- NF-kB SEAP reporter activity (RAW-Dual [2]; [6]): 0.823
- NF-kB SEAP reporter activity (RAW-Dual [2]; [7]): 0.908

Compound: CCCCN(Cc1ccc(C(=O)NO)cc1)C(=O)Nc1ccccc1 (library stock concentration (final ~1000-fold dilution): 10 mM)
- NF-kB SEAP reporter activity (RAW-Dual [2]; agonist: LPS (TLR4) 0.1 ug/mL): 6.63
- NF-kB SEAP reporter activity (RAW-Dual [2]; [5]): 2.5
- NF-kB SEAP reporter activity (RAW-Dual [2]; [6]): 1.18
- NF-kB SEAP reporter activity (RAW-Dual [2]; [7]): 1.73

Compound: CC(C)CNc1ccnc(NCc2csc(-c3ccccc3)n2)n1.Cl (library stock concentration (final ~1000-fold dilution): 10 mM)
- NF-kB SEAP reporter activity (RAW-Dual [3]; agonist: LPS (TLR4) 0.1 ug/mL): 1.62
- NF-kB SEAP reporter activity (RAW-Dual [3]; [5]): 0.221
- NF-kB SEAP reporter activity (RAW-Dual [3]; [6]): 0.625
- NF-kB SEAP reporter activity (RAW-Dual [3]; [7]): 0.446

Compound: CC(C)CNc1ccnc(NCc2csc(-c3ccccc3)n2)n1.Cl
- NF-kB SEAP reporter activity (RAW-Dual [1]; [9]): 1.85
- NF-kB SEAP reporter activity (RAW-Dual [1]; [10]): 1.47

Compound: Nc1ccn(C2OC(CO)C(O)C2(F)F)c(=O)n1 (configuration not stated) (library stock concentration (final ~1000-fold dilution): 10 mM)
- NF-kB SEAP reporter activity (RAW-Dual [3]; agonist: LPS (TLR4) 0.1 ug/mL): 0.91
- NF-kB SEAP reporter activity (RAW-Dual [3]; [5]): 1.88
- NF-kB SEAP reporter activity (RAW-Dual [3]; [6]): 1.18
- NF-kB SEAP reporter activity (RAW-Dual [3]; [7]): 1.05

Compound: Nc1ccn(C2OC(CO)C(O)C2(F)F)c(=O)n1 (configuration not stated)
- NF-kB SEAP reporter activity (RAW-Dual [1]; [9]): 2.14
- NF-kB SEAP reporter activity (RAW-Dual [1]; [10]): 1.35
